From PubChem
A selection: hits, their analogues and other compounds. The true share with any hit is near 12%.
Cycloheximide cs: counter-screen hit for Shiga toxin inhibitors, cycloheximide | cell reporter, cycloheximide protein synthesis inhibition counterscreen | max response, % | hit rate 12% among 300,000; in the data active = max response mostly above about 13%, no sharp cut-off; inactive = mostly below about 14%; note: read at 38.3 µM for the half of the compounds with a filed dose; 0% is about no effect
Sm TGR block: blocks Schistosoma mansoni thioredoxin glutathione reductase; Q962Y6; purified TGR, DTNB reduction, TNB absorbance 405 nm; Potency, µM (highest dose often 114 µM), inactives show at the highest dose activity change, negative = inhibition, hits mostly inhibitors; hit rate 3% among 360,000; AID 485364; active = well fitted inhibition curve with a large enough effect; inconclusive = small, poorly fitted or top-dose-only effect; inactive = no such curve, though single readings can be large or run the other way; note: potency is the fitted concentration of half-maximal effect; % is set by controls: 0 for no effect and ±100 for the full control effect; nearly all actives have a fitted effect of over 60% in size
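First, TGR (20 nM dispensed) and NADPH were mixed with compound. Second, a 15 min room-temperature incubation followed. Third, further NADPH and then DTNB were added to start the reaction. Finally, TNB absorbance was monitored kinetically.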
Shiga toxin inh: inhibitors of Shiga toxin in Vero cells; Vero cells, Shiga toxin protein synthesis inhibition reporter; inhibition, % at 38.7 µM; hit rate 9.2% among 290,000; in the data active = inhibition mostly above about 28%, no sharp cut-off; inactive = mostly below about 43%; note: 0% is about no effect
FMDV antiviral: blocks foot and mouth disease virus; FMDV antiviral cell-based qHTS; Potency, µM (doses to about 57.9 µM), for the others: top-dose activity change, negative = inhibition, usual class: inhibitors; hit rate 1.2% among 410,000; calls by dose curve; tested in HEK293T cells; note: read-out not given here; potency is the fitted concentration of half-maximal effect; % is set by controls: 0 for no effect and ±100 for the full control effect; nearly all actives have a fitted effect of over 45% in size
Active calls of the source: *; [ ] = remark or other dose.

`Cc1ccccc1OCCn1ccnc1` gave Cycloheximide cs 38*, Sm TGR block 2%, Shiga toxin inh -4 and FMDV antiviral -11%.
`Cc1ccc2sc(N(Cc3cccnc3)C(=O)CCOc3ccccc3)nc2c1C` gave Sm TGR block 35µM* and FMDV antiviral -14%.
Screening O=C(NNC(=S)Nc1ccc(Cl)cc1)c1cccs1 returned Cycloheximide cs 38*, Sm TGR block 0%, Shiga toxin inh 100* and FMDV antiviral 115%.
Cc1ccc(-n2nc3ccc(NC(=O)c4cc5ccccc5o4)cc3n2)cc1 was read as Sm TGR block 7% and FMDV antiviral 28%.
For CC(C)(C)c1cnnn1-c1cccc([N+](=O)[O-])c1 the results were Cycloheximide cs 2, Sm TGR block 0%, Shiga toxin inh -10 and FMDV antiviral -5%.
For CCOC(=O)c1cccc(NC(=O)NCc2ccc3c(c2)CCN3C(=O)CC)c1 the results were Sm TGR block 3% and FMDV antiviral -20%.
Screening COc1ccc(OC)c(C2=Nn3c(nnc3-c3ccc(OC)c(OC)c3)SC2)c1 returned Cycloheximide cs -2 and Shiga toxin inh -10.
For N#Cc1sc2nc3c(cc2c1N)CCCC3 the results were Cycloheximide cs 23*, Sm TGR block -6%, Shiga toxin inh 27 and FMDV antiviral 0%.
`Cc1cc(C)c(S(=O)(=O)N2CCC(N3CCN(Cc4ccccc4)C(=O)C3=O)CC2)c(C)c1` gave Sm TGR block 2% and FMDV antiviral -17%.
`CCCN1CCC(=O)N(C(CSc2ccc(Br)cc2)Cc2ccccc2)CC1` (stereo unspecified) gave Cycloheximide cs -5 and Shiga toxin inh -10.
`CCn1cc(C(=O)NCCc2ccc(C)cc2)c(=O)c2cc(S(=O)(=O)N3CCc4ccccc4C3)ccc21` gave Sm TGR block 2% and FMDV antiviral -23%.
CC(C)NC(=O)c1sc2ncccc2c1-n1cccc1 was read as Sm TGR block 1% and FMDV antiviral 21%.
For COc1cccc(N=Nc2ccc(O)c3ncccc23)c1 the results were Cycloheximide cs 13*, Sm TGR block -19%, Shiga toxin inh 89* and FMDV antiviral -4%.
Cc1ccc(NC(=O)CN2C(=O)COc3ccc(S(=O)(=O)Nc4ccccc4)cc32)c(C)c1 was read as Sm TGR block 2% and FMDV antiviral 41%.
For Cc1nc2ccccc2c2oc(C(=O)N3CCc4ccccc43)cc12 the results were Cycloheximide cs 1, Sm TGR block 7% and Shiga toxin inh -4.
CSc1nnc(CNS(=O)(=O)c2ccc(F)cc2F)n1-c1ccccc1C was read as FMDV antiviral 3%.
Screening Cc1cccc(CSc2ncnc3ccccc23)c1 returned Cycloheximide cs 22*, Sm TGR block -4%, Shiga toxin inh 62* and FMDV antiviral 15%.
Screening Cc1ccccc1/C=C\c1nc2ccccc2c(=O)[nH]1 returned Cycloheximide cs 46*, Shiga toxin inh 89* and FMDV antiviral 25%.
`CCOC(=O)c1c(O)c(O)c(C(=O)OCC)n1-c1ccccc1` gave Cycloheximide cs -1, Sm TGR block 40µM*, Shiga toxin inh 7 and FMDV antiviral -6%.
O=C(c1ccco1)N1CCCC(Nc2ccc3c(c2)OCCO3)C1 (stereo unspecified) was read as Cycloheximide cs 43*, Sm TGR block -24%, Shiga toxin inh 85* and FMDV antiviral 43%.
`Cc1ccccc1CSCC(=O)Nc1ccccc1F` gave Cycloheximide cs 44*, Sm TGR block -10% and FMDV antiviral 31%.
For O=C1C(c2cccc(Br)c2)N(CCc2ccccc2)C(=O)CN1C1CCCCC1 (stereo unspecified) the results were Sm TGR block 3% and FMDV antiviral 4%.
Screening COc1ccc(-c2cc(=NCCC(=O)O)c3cc(C)ccc3o2)cc1 returned Cycloheximide cs 36*, Sm TGR block -16%, Shiga toxin inh 148* and FMDV antiviral 63%.
COc1ccc(C(=O)N=c2sc3ccccc3n2C)cc1OC was read as Cycloheximide cs 20, Shiga toxin inh 32 and FMDV antiviral 5%.
`COc1cc(Nc2ccc(C)cc2)c([N+](=O)[O-])nc1[N+](=O)[O-]` gave Cycloheximide cs -2, Sm TGR block 25µM*, Shiga toxin inh 9 and FMDV antiviral inconclusive.
CC1=NN(C(N)=S)C(=O)C1N=Nc1c(C)cc(C)cc1C (stereo unspecified) was read as Cycloheximide cs 3, Sm TGR block -17%, Shiga toxin inh -13 and FMDV antiviral 31%.
For CC1Cc2cc(S(=O)(=O)NCc3ccc(F)cc3)ccc2N1C(=O)C1CCC1 (stereo unspecified) the results were Sm TGR block 6% and FMDV antiviral -16%.
CCOC(=O)c1c(NC(=O)CSc2ncnc3ccccc23)sc(C(C)=O)c1C was read as Cycloheximide cs 5, Sm TGR block -8%, Shiga toxin inh 8 and FMDV antiviral 25µM*.
`CCOc1ccccc1CNC(=O)c1cc(-c2ccc(Cl)s2)nc2ccccc12` gave Sm TGR block -2% and FMDV antiviral -4%.
Screening CCCCNc1nc(Oc2ccc(=O)n(C)n2)nc(N2CCOCC2)n1 returned Sm TGR block 2% and FMDV antiviral -14%.
`Cn1c(SCc2cccc(F)c2)nnc1-c1cnccn1` gave Cycloheximide cs 29*, Sm TGR block -2%, Shiga toxin inh 64* and FMDV antiviral 61%.
`CCCn1c(=O)c2sccc2n2c(CCCC(=O)N3CCN(c4ccc(OC)cc4)CC3)nnc12` gave Sm TGR block -8% and FMDV antiviral -18%.
`CCN(CC)c1ccc2cc(-c3nc(-c4ccccc4F)no3)c(=O)oc2c1` gave Sm TGR block 1% and FMDV antiviral 39%.
For Clc1ccc(Cn2ncc3c(N4CCCCC4)ncnc32)cc1 the results were Cycloheximide cs 11, Sm TGR block 3%, Shiga toxin inh 12 and FMDV antiviral inconclusive.
